High-throughput results as filed in PubChem BioAssay.
MOR-DOR inv ag – mu-delta opioid heterodimer inverse agonism; P35372+P41143; cell-based MOR-DOR heterodimer luminescence; inhibition, % at 9.3 µM; hit rate 0.21% among 340,000; in the data active = inhibition above about 22%, passing the limit was not always enough;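 also: 0% = cells with DMSO and 100% = wells without cells with DMSO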
HTR5A ag – HTR5A agonism, opioid heterodimer counter-screen; hit rate 0.61% among 340,000; activation, % at 9.3 µM; HTR5A agonist assay, luminescence, cell-based; AID 504692; P47898; in the data active = activation mostly above about 9.5%, no sharp cut-off; inactive = mostly below about 7.6%;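 also: 0% = cells with vehicle only and 100% = reference agonist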
Target sequence (P47898 whole entry, looked up): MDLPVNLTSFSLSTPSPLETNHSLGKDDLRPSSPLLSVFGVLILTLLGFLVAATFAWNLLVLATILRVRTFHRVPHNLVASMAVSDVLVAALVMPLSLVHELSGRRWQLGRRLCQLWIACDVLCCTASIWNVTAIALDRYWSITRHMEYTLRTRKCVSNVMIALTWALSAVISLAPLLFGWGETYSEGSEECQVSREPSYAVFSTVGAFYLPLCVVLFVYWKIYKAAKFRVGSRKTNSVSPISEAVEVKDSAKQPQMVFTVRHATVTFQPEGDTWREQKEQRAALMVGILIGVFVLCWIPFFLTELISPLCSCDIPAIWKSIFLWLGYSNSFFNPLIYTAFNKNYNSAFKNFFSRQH
MOR-DOR ag-1 – OPRM1-OPRD1 heterodimerization agonism | activation, % at 9.3 µM | cells, luminescence | P35372+P41143 | hit rate 0.3% among 340,000;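 also: 0% = vehicle-treated cells and 100% = reference agonist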
HTR5A inv ag – inverse agonist of human HTR5A in OPRM1-OPRD1 counter-screen | AID 504634 | inhibition, % at 9.3 µM | HTR5A cell line, luminescence, inverse agonism | hit rate 0.083% among 340,000; in the data active = inhibition mostly above about 23%, no sharp cut-off; inactive = mostly below about 18%;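 also: 0% = cells with DMSO and 100% = no-cell wells with DMSO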
MOR-DOR ag-2 – counter-screen for HTR5A agonists: OPRM1-OPRD1 heterodimerization agonism | U2OS counter-screen cells, complementation luminescence, 3 h | activation, % at 9.3 µM | shares compounds with HTR5A ag | hit rate 13% among 800
HTR5A ag confirm – HTR5A (human) agonism, confirmation; shares compounds with HTR5A ag; HTR5A agonist cell assay, luminescence; activation, % at 9.3 µM; hit rate 17% among 800; in the data active = activation above about 17%;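 also: 0% = cells with vehicle only and 100% = full reference agonist response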
Active calls of the source: *; x = no result given. Rows were chosen to be rich in hits. Some 1.1% of all compounds tested hit in one or more screens of this group. Rule as the data show it, unless noted: active = activation above about 18%; inactive = the rest.

SMILES | MOR-DOR inv ag | HTR5A ag | MOR-DOR ag-1 | HTR5A inv ag | MOR-DOR ag-2 | HTR5A ag confirm
CC(N)Cc1c[nH]c2ccc(O)cc12 (stereo not drawn) | 12.1 | 34.9* | -2.2 | -185.6 | 1.6 | 60.0*
NCCc1c[nH]c2ccc(C(N)=O)cc12 | 11.0 | 96.2* | -2.0 | -215.7 | -0.3 | 83.3*
CCN(CC)C(=O)N[C@H]1C[C@@H]2c3cccc4[nH]cc(c34)C[C@H]2N(C)C1 | -3.9 | 2.7 | 0.7 | -6.4 | x | x
O=C(c1cc(S(=O)(=O)N2CCC3(CC2)OCCO3)ccc1F)N1CCC2(CC1)OCCO2 | 4.0 | 3.5 | -0.8 | 1.6 | x | x
CCC1(CC)C(=O)NC(=Nc2cccc(C(F)(F)F)c2)NC1=O | 3.3 | 11.0 | -0.8 | -30.2 | x | x
CC1CCC(C(C)C)C(OC(=O)Cn2c(COc3ccccc3)[n+](C)c3ccccc32)C1 (stereo not drawn) | -7.4 | 14.9* | 1.4 | -5.6 | 3.0 | 5.6
CC1CC2(O)c3no[n+]([O-])c3CCC2N1O (stereo not drawn) | 24.9 | -2.5 | -4.6 | 24.2 | x | x
c1ccc2c(CCNC3CCCCC3)c[nH]c2c1 | 14.4 | 25.3* | -2.9 | -65.2 | 0.8 | 35.9*
C=C(C)[C@@]12OC3(c4ccccc4)O[C@@H]1C1[C@@H]4O[C@]4(CO)[C@@H](O)[C@]4(O)C(=O)C(C)=C[C@H]4[C@@]1(O3)[C@H](C)[C@H]2OC(=O)/C=C/C=C/c1ccccc1 (stereo partly drawn) | 11.9 | 32.7* | -2.1 | 4.0 | -3.5 | -2.5
COC(=O)C1=C(c2ccc(F)cc2F)C[C@@H]2CC[C@H]1N2C(=O)NCc1ccc2c(c1)OCO2 | 15.8 | 21.2* | -2.8 | 14.3 | 3.6 | -0.9
COC(=O)CC(=O)c1ccc2c(c1)OCO2 | 15.9 | -2.1 | -2.9 | -33.2 | x | x
COc1cc(C(=O)OC2C[C@H]3CC[C@@H](C2)N3)ccc1O (stereo partly drawn) | 8.4 | -3.7 | -1.8 | 13.3 | x | x
CN1CCC(c2c[nH]c3ccccc23)C1 (stereo not drawn) | 18.2 | 29.0* | -3.5 | -106.1 | 22.5* | 10.3
Nc1ccc(C2(c3ccc(N)cc3)c3ccccc3-c3ccccc32)cc1 | -28.9 | 44.2* | 5.8 | -79.6 | 22.7* | 27.0*
C[C@]12CC[C@@H](O)CC1=CCC1C2CC[C@@]2(C)C1C[C@@H](F)[C@H]2O (stereo partly drawn) | 17.2 | 4.4 | -3.3 | -18.1 | x | x
C=CCn1c(O)c(/C(C)=N/N2CCCCC2)c(=O)[nH]c1=O | 17.2 | 19.5* | -3.5 | -50.6 | 16.6 | 9.2
Cc1cccc(CCNCc2cc3cccc(C)c3[nH]c2=O)c1 | -3.3 | 14.7* | 0.7 | -54.4 | 1.0 | 1.7
OCCNCCc1c[nH]c2ccc(OCc3ccccc3)cc12 | -5.3 | 3.4 | 1.1 | -12.6 | x | x
COc1ccc2[nH]cc(CCN)c2c1 | 3.3 | 59.9* | -0.7 | 9.9 | 8.6 | -3.9
CCC(CO)NC(=O)C1C=C2c3cccc4[nH]cc(c34)CC2N(C)C1 (stereo not drawn) | -47.6 | 74.7* | 8.8 | -266.8 | 1.3 | 88.0*
O=C(CN1CCCCC1)c1ccc(OC(F)F)cc1 | 13.1 | 6.6 | -2.5 | -16.7 | x | x
COc1ccc(CNCCc2ccc(Cl)cc2)c(OC)c1OC | 8.2 | 0.8 | -1.7 | -2.9 | x | x
CCOC(=O)C1(c2ccccc2)Oc2ccccc2C(c2ccc(OC)cc2)=C1C(=O)OC (stereo not drawn) | 16.9 | -4.3 | -3.4 | 14.9 | x | x
